Measured values: publication PMC8384837, “Expanding the binding specificity for RNA recognition by a PUF domain”

Assays:
Assay in all cases: yeast three-hybrid, YBZ-1, SC-Leu-His + 0.5 mM 3-AT, 4 days
Conditions in all cases: tags: N-Gal4 AD-HA kept; label: inside an RPR1-promoter hybrid RNA with tandem MS2 sites; ssRNA
PUM1 PUF domain R5-TRV = PUM1 PUF domain R5-TRV (Homo sapiens, UniProt Q14671 828-1176, C1007T;Q1011V)
Summary of the method: (§1)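 Matching RNA elements and Pumilio-1 PUF domain libraries, randomized at the three base-contacting residues of every repeat, were co-expressed from a centromeric plasmid in strain YBZ-1 (LexA–MS2 coat fusion, HIS3 reporter). The repeat regions were PCR-amplified and Illumina-sequenced from cells grown four days on SC-Leu (input) or SC-Leu-His + 0.5 mM 3-AT (selection). The interaction score is the log change in variant frequency from input to selection. It is computed in log2, with a pseudocount of 1 for absent variants.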

PUM1 PUF domain R8-CYR = PUM1 PUF domain R8-CYR (Homo sapiens, UniProt Q14671 828-1176, N1122C;Q1126R)
Summary of the method: as §1

PUM1 PUF domain R8-AYR = PUM1 PUF domain R8-AYR (Homo sapiens, UniProt Q14671 828-1176, N1122A;Q1126R)
Summary of the method: as §1

PUM1 PUF domain R8-RRH = PUM1 PUF domain R8-RRH (Homo sapiens, UniProt Q14671 828-1176, N1122R;Y1123R;Q1126H)
Summary of the method: as §1

PUM1 PUF domain R3-PYY = PUM1 PUF domain R3-PYY (Homo sapiens, UniProt Q14671 828-1176, C935P;R936Y;Q939Y)
Summary of the method: as §1

PUM1 PUF domain R3-GRW = PUM1 PUF domain R3-GRW (Homo sapiens, UniProt Q14671 828-1176, C935G;Q939W)
Summary of the method: as §1

PUM1 PUF domain R5-QSR = PUM1 PUF domain R5-QSR (Homo sapiens, UniProt Q14671 828-1176, C1007Q;R1008S;Q1011R)
Summary of the method: as §1

PUM1 PUF domain R5-TRM = PUM1 PUF domain R5-TRM (Homo sapiens, UniProt Q14671 828-1176, C1007T;Q1011M)
Summary of the method: as §1

PUM1 PUF domain R3-RNA = PUM1 PUF domain R3-RNA (Homo sapiens, UniProt Q14671 828-1176, C935R;R936N;Q939A)
Summary of the method: as §1

PUM1 PUF domain R4-VNS = PUM1 PUF domain R4-VNS (Homo sapiens, UniProt Q14671 828-1176, N971V;H972N;Q975S)
Summary of the method: as §1

PUM1 PUF domain R7-KHF = PUM1 PUF domain R7-KHF (Homo sapiens, UniProt Q14671 828-1176, S1079K;N1080H;E1083F)
Summary of the method: as §1

PUM1 PUF domain R1-RNQ = PUM1 PUF domain R1-RNQ (Homo sapiens, UniProt Q14671 828-1176, S863R;R864N)
Summary of the method: as §1

PUM1 PUF domain R7-QSN = PUM1 PUF domain R7-QSN (Homo sapiens, UniProt Q14671 828-1176, S1079Q;N1080S;E1083N)
Summary of the method: as §1

PUM1 PUF domain R7-KVV = PUM1 PUF domain R7-KVV (Homo sapiens, UniProt Q14671 828-1176, S1079K;N1080V;E1083V)
Summary of the method: as §1

PUM1 PUF domain R2-RKW = PUM1 PUF domain R2-RKW (Homo sapiens, UniProt Q14671 828-1176, N899R;Y900K;Q903W)
Summary of the method: as §1

PUM1 PUF domain R2-RHE = PUM1 PUF domain R2-RHE (Homo sapiens, UniProt Q14671 828-1176, N899R;Y900H;Q903E)
Summary of the method: as §1

PUM1 PUF domain R5-RMT = PUM1 PUF domain R5-RMT (Homo sapiens, UniProt Q14671 828-1176, C1007R;R1008M;Q1011T)
Summary of the method: as §1

PUM1 PUF domain R1-VKK = PUM1 PUF domain R1-VKK (Homo sapiens, UniProt Q14671 828-1176, S863V;R864K;Q867K)
Summary of the method: as §1

PUM1 PUF domain R8-PFH = PUM1 PUF domain R8-PFH (Homo sapiens, UniProt Q14671 828-1176, N1122P;Y1123F;Q1126H)
Summary of the method: as §1

PUM1 PUF domain R5-PMK = PUM1 PUF domain R5-PMK (Homo sapiens, UniProt Q14671 828-1176, C1007P;R1008M;Q1011K)
Summary of the method: as §1

PUM1 PUF domain R5-TRV, sequence (Q14671 828-1176 C1007T/Q1011V): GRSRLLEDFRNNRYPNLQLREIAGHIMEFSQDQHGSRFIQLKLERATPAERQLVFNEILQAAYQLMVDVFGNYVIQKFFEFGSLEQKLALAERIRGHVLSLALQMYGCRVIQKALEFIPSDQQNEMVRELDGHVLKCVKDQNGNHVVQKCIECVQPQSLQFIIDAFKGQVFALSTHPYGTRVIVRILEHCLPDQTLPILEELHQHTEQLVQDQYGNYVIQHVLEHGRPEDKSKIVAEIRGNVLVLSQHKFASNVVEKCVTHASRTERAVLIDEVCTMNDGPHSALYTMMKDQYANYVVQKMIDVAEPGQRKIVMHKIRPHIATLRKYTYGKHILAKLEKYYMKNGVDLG
PUM1 PUF domain R8-CYR, sequence (Q14671 828-1176 N1122C/Q1126R): as the sequence (Q14671 828-1176 C1007T/Q1011V) above, with T180C, V184Q, N295C, Q299R counted along it
PUM1 PUF domain R8-AYR, sequence (Q14671 828-1176 N1122A/Q1126R): as the sequence (Q14671 828-1176 C1007T/Q1011V) above, with T180C, V184Q, N295A, Q299R counted along it
PUM1 PUF domain R3-GRW, sequence (Q14671 828-1176 C935G/Q939W): as the sequence (Q14671 828-1176 C1007T/Q1011V) above, with C108G, Q112W, T180C, V184Q counted along it
PUM1 PUF domain R8-RRH, sequence (Q14671 828-1176 N1122R/Y1123R/Q1126H): as the sequence (Q14671 828-1176 C1007T/Q1011V) above, with T180C, V184Q, N295R, Y296R, Q299H counted along it
PUM1 PUF domain R4-VNS, sequence (Q14671 828-1176 N971V/H972N/Q975S): as the sequence (Q14671 828-1176 C1007T/Q1011V) above, with N144V, H145N, Q148S, T180C, V184Q counted along it
PUM1 PUF domain R5-QSR, sequence (Q14671 828-1176 C1007Q/R1008S/Q1011R): as the sequence (Q14671 828-1176 C1007T/Q1011V) above, with T180Q, R181S, V184R counted along it
PUM1 PUF domain R7-KHF, sequence (Q14671 828-1176 S1079K/N1080H/E1083F): as the sequence (Q14671 828-1176 C1007T/Q1011V) above, with T180C, V184Q, S252K, N253H, E256F counted along it
PUM1 PUF domain R7-KVV, sequence (Q14671 828-1176 S1079K/N1080V/E1083V): as the sequence (Q14671 828-1176 C1007T/Q1011V) above, with T180C, V184Q, S252K, N253V, E256V counted along it
PUM1 PUF domain R3-PYY, sequence (Q14671 828-1176 C935P/R936Y/Q939Y): as the sequence (Q14671 828-1176 C1007T/Q1011V) above, with C108P, R109Y, Q112Y, T180C, V184Q counted along it
PUM1 PUF domain R8-PFH, sequence (Q14671 828-1176 N1122P/Y1123F/Q1126H): as the sequence (Q14671 828-1176 C1007T/Q1011V) above, with T180C, V184Q, N295P, Y296F, Q299H counted along it
PUM1 PUF domain R1-RNQ, sequence (Q14671 828-1176 S863R/R864N): as the sequence (Q14671 828-1176 C1007T/Q1011V) above, with S36R, R37N, T180C, V184Q counted along it
PUM1 PUF domain R1-VKK, sequence (Q14671 828-1176 S863V/R864K/Q867K): as the sequence (Q14671 828-1176 C1007T/Q1011V) above, with S36V, R37K, Q40K, T180C, V184Q counted along it
PUM1 PUF domain R5-TRM, sequence (Q14671 828-1176 C1007T/Q1011M): as the sequence (Q14671 828-1176 C1007T/Q1011V) above, with V184M counted along it
PUM1 PUF domain R7-QSN, sequence (Q14671 828-1176 S1079Q/N1080S/E1083N): as the sequence (Q14671 828-1176 C1007T/Q1011V) above, with T180C, V184Q, S252Q, N253S, E256N counted along it
PUM1 PUF domain R2-RKW, sequence (Q14671 828-1176 N899R/Y900K/Q903W): as the sequence (Q14671 828-1176 C1007T/Q1011V) above, with N72R, Y73K, Q76W, T180C, V184Q counted along it
PUM1 PUF domain R5-PMK, sequence (Q14671 828-1176 C1007P/R1008M/Q1011K): as the sequence (Q14671 828-1176 C1007T/Q1011V) above, with T180P, R181M, V184K counted along it
PUM1 PUF domain R5-RMT, sequence (Q14671 828-1176 C1007R/R1008M/Q1011T): as the sequence (Q14671 828-1176 C1007T/Q1011V) above, with T180R, R181M, V184T counted along it
PUM1 PUF domain R2-RHE, sequence (Q14671 828-1176 N899R/Y900H/Q903E): as the sequence (Q14671 828-1176 C1007T/Q1011V) above, with N72R, Y73H, Q76E, T180C, V184Q counted along it
PUM1 PUF domain R3-RNA, sequence (Q14671 828-1176 C935R/R936N/Q939A): as the sequence (Q14671 828-1176 C1007T/Q1011V) above, with C108R, R109N, Q112A, T180C, V184Q counted along it

GGCUAGAACUAGUGGAUCCCCCGGCGCCCGGCGGCUCGAGCCCGGGUAAGUGUAAAUAGUCUGCAUGCCGCCGGGCGCCAUGCCUGCAGGUCGACUCUAGAAAACAUG
binding signal (PUM1 PUF domain R5-TRV): 4.29 log2 enrichment (interaction score) | binding signal (PUM1 PUF domain R8-CYR): 4.59 log2 enrichment (interaction score) | binding signal (PUM1 PUF domain R8-AYR): 4.26 log2 enrichment (interaction score) | binding signal (PUM1 PUF domain R8-RRH): 0.67 log2 enrichment (interaction score) | binding signal (PUM1 PUF domain R3-PYY): 6.39 log2 enrichment (interaction score) | binding signal (PUM1 PUF domain R3-GRW): 4.33 log2 enrichment (interaction score) | binding signal (PUM1 PUF domain R5-QSR): 1.54 log2 enrichment (interaction score) | binding signal (PUM1 PUF domain R5-TRM): 2.74 log2 enrichment (interaction score)

GGCUAGAACUAGUGGAUCCCCCGGCGCCCGGCGGCUCGAGCCCGGGUAAGUGUAAUUAGUCUGCAUGCCGCCGGGCGCCAUGCCUGCAGGUCGACUCUAGAAAACAUG
binding signal (PUM1 PUF domain R3-RNA): 3.87 log2 enrichment (interaction score) | binding signal (PUM1 PUF domain R3-GRW): 0.31 log2 enrichment (interaction score)

GGCUAGAACUAGUGGAUCCCCCGGCGCCCGGCGGCUCGAGCCCGGGUAAGUGUACAUAGUCUGCAUGCCGCCGGGCGCCAUGCCUGCAGGUCGACUCUAGAAAACAUG
binding signal (PUM1 PUF domain R4-VNS): 1.91 log2 enrichment (interaction score)

GGCUAGAACUAGUGGAUCCCCCGGCGCCCGGCGGCUCGAGCCCGGGUAAGUGUAUAUAGUCUGCAUGCCGCCGGGCGCCAUGCCUGCAGGUCGACUCUAGAAAACAUG
binding signal (PUM1 PUF domain R4-VNS): 2.92 log2 enrichment (interaction score)

GGCUAGAACUAGUGGAUCCCCCGGCGCCCGGCGGCUCGAGCCCGGGUAAGGGUAAAUAGUCUGCAUGCCGCCGGGCGCCAUGCCUGCAGGUCGACUCUAGAAAACAUG
binding signal (PUM1 PUF domain R8-CYR): 2.63 log2 enrichment (interaction score)

GGCUAGAACUAGUGGAUCCCCCGGCGCCCGGCGGCUCGAGCCCGGGUAAGUCUAAAUAGUCUGCAUGCCGCCGGGCGCCAUGCCUGCAGGUCGACUCUAGAAAACAUG
binding signal (PUM1 PUF domain R7-KHF): 2.94 log2 enrichment (interaction score)

GGCUAGAACUAGUGGAUCCCCCGGCGCCCGGCGGCUCGAGCCCGGGUAAGUGUGAAUAGUCUGCAUGCCGCCGGGCGCCAUGCCUGCAGGUCGACUCUAGAAAACAUG
binding signal (PUM1 PUF domain R5-TRV): 3.38 log2 enrichment (interaction score)

GGCUAGAACUAGUGGAUCCCCCGGCGCCCGGCGGCUCGAGCCCGGGUAAGUGUAAAUCGUCUGCAUGCCGCCGGGCGCCAUGCCUGCAGGUCGACUCUAGAAAACAUG
binding signal (PUM1 PUF domain R1-RNQ): 4.55 log2 enrichment (interaction score)

GGCUAGAACUAGUGGAUCCCCCGGCGCCCGGCGGCUCGAGCCCGGGUAAGUUUAAAUAGUCUGCAUGCCGCCGGGCGCCAUGCCUGCAGGUCGACUCUAGAAAACAUG
binding signal (PUM1 PUF domain R7-QSN): 4.28 log2 enrichment (interaction score) | binding signal (PUM1 PUF domain R7-KVV): 2.62 log2 enrichment (interaction score)

GGCUAGAACUAGUGGAUCCCCCGGCGCCCGGCGGCUCGAGCCCGGGUAAGUGUAAAGAGUCUGCAUGCCGCCGGGCGCCAUGCCUGCAGGUCGACUCUAGAAAACAUG
binding signal (PUM1 PUF domain R2-RKW): 2.92 log2 enrichment (interaction score) | binding signal (PUM1 PUF domain R2-RHE): 3.71 log2 enrichment (interaction score)

GGCUAGAACUAGUGGAUCCCCCGGCGCCCGGCGGCUCGAGCCCGGGUAAGUGUCAAUAGUCUGCAUGCCGCCGGGCGCCAUGCCUGCAGGUCGACUCUAGAAAACAUG
binding signal (PUM1 PUF domain R5-RMT): 3.58 log2 enrichment (interaction score) | binding signal (PUM1 PUF domain R5-QSR): 4.21 log2 enrichment (interaction score)

GGCUAGAACUAGUGGAUCCCCCGGCGCCCGGCGGCUCGAGCCCGGGUAAGUGUAAAUUGUCUGCAUGCCGCCGGGCGCCAUGCCUGCAGGUCGACUCUAGAAAACAUG
binding signal (PUM1 PUF domain R1-VKK): 2.11 log2 enrichment (interaction score)

GGCUAGAACUAGUGGAUCCCCCGGCGCCCGGCGGCUCGAGCCCGGGUAAGCGUAAAUAGUCUGCAUGCCGCCGGGCGCCAUGCCUGCAGGUCGACUCUAGAAAACAUG
binding signal (PUM1 PUF domain R8-CYR): 4.19 log2 enrichment (interaction score) | binding signal (PUM1 PUF domain R8-AYR): 4.07 log2 enrichment (interaction score) | binding signal (PUM1 PUF domain R8-PFH): 2.98 log2 enrichment (interaction score) | binding signal (PUM1 PUF domain R8-RRH): 2.65 log2 enrichment (interaction score)

GGCUAGAACUAGUGGAUCCCCCGGCGCCCGGCGGCUCGAGCCCGGGUAAGUGUUAAUAGUCUGCAUGCCGCCGGGCGCCAUGCCUGCAGGUCGACUCUAGAAAACAUG
binding signal (PUM1 PUF domain R5-TRV): 3.28 log2 enrichment (interaction score) | binding signal (PUM1 PUF domain R5-PMK): 2.73 log2 enrichment (interaction score)
